# Source: PubChem BioAssay AID1159580 (chemical genetic matrix, 2015)
# Where “and” joins values, the source holds several entries; their conditions need not be identical. Equal entries are not always repeated. Out of some 5,500 compounds screened, about 2,000 (36%) were called active. Roughly 18% stayed inconclusive and do not appear here. This is one part of the list. Values without a mark were called inactive. Cut-off read from the data, not from the text of the source: active = normalized growth mostly below about 0.91 (no sharp cut-off); inconclusive = no clear call, values can overlap the other calls; inactive = mostly above about 0.92.
# Experiment: chemical genetic growth profiling, strain panel (AID 1159580);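 note: tested at 20 µM; growth read once vehicle control cultures reached saturation at 30 °C; 1 = growth at the plate median or of vehicle wells; lower values mean less growth of the strain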
# Conditions: S. cerevisiae deletion strains, growth OD
smiles,measurement,setting,value
COc1cc2c(cc1OC)[C@@H]1C(=O)c3ccc4c(c3O[C@@H]1CO2)CC(C(C)C)O4 (some centres not stated),normalized growth,"locus YAL021C, strain ccr4, active compounds read low",0.989
same,normalized growth,"locus YAL026C, strain drs2, active compounds read low",0.969
same,normalized growth,"locus YAL030W, strain snc1, active compounds read low",0.998
same,normalized growth,"locus YBL061C, strain skt5, active compounds read low",1
same,normalized growth,"locus YBR009C, strain hhf1, active compounds read low",0.938
same,normalized growth,"locus YBR021W, strain FUR4, active compounds read low",0.993
same,normalized growth,"locus YBR023C, strain chs3, active compounds read low",0.981
same,normalized growth,"locus YBR171W, strain sec66, active compounds read low",0.974
same,normalized growth,"locus YBR229C, strain ROT2, active compounds read low",0.994
same,normalized growth,"locus YBR231C, strain swc5, active compounds read low",0.932
same,normalized growth,"locus YBR279W, strain paf1, active compounds read low",0.982
same,normalized growth,"locus YCL011C, strain gbp2, active compounds read low",0.991
same,normalized growth,"locus YCL016C, strain dcc1, active compounds read low",0.984
same,normalized growth,"locus YCL029C, strain bik1, active compounds read low",1.02
same,normalized growth,"locus YCL061C, strain MRC1, active compounds read low",0.96
same,normalized growth,"locus YCL069W, strain vba3, active compounds read low",0.99
same,normalized growth,"locus YCR088W, strain abp1, active compounds read low",0.99
same,normalized growth,"locus YDL005C, strain med2, active compounds read low",0.978
same,normalized growth,"locus YDL035C, strain GPR1, active compounds read low",0.972
same,normalized growth,"locus YDL040C, strain nat1, active compounds read low",0.985
same,normalized growth,"locus YDL074C, strain BRE1, active compounds read low",0.952
same,normalized growth,"locus YDL101C, strain DUN1, active compounds read low",0.982
same,normalized growth,"locus YDL185W, strain tfp1, active compounds read low",1.01
same,normalized growth,"locus YDL192W, strain arf1, active compounds read low",1.01
same,normalized growth,"locus YDR001C, strain nth1, active compounds read low",0.987
same,normalized growth,"locus YDR069C, strain doa4, active compounds read low",1
same,normalized growth,"locus YDR101C, strain arx1, active compounds read low",0.998
same,normalized growth,"locus YDR137W, strain rgp1, active compounds read low",0.89
same,normalized growth,"locus YDR150W, strain NUM1, active compounds read low",1.01
same,normalized growth,"locus YDR159W, strain sac3, active compounds read low",0.957
same,normalized growth,"locus YDR162C, strain NBP2, active compounds read low",0.941
same,normalized growth,"locus YDR195W, strain ref2",0.982
same,normalized growth,"locus YDR297W, strain sur2, active compounds read low",0.972
same,normalized growth,"locus YDR318W, strain mcm21, active compounds read low",1
same,normalized growth,"locus YDR334W, strain swr1, active compounds read low",0.99
same,normalized growth,"locus YDR335W, strain msn5, active compounds read low",1.01
same,normalized growth,"locus YDR388W, active compounds read low",1.01
same,normalized growth,"locus YDR392W, strain spt3, active compounds read low",0.707 (active)
same,normalized growth,"locus YDR502C, strain sam2, active compounds read low",0.998
same,normalized growth,"locus YEL003W, strain gim4, active compounds read low",0.959
same,normalized growth,"locus YEL037C, strain rad23, active compounds read low",0.999
same,normalized growth,"locus YEL061C, strain CIN8 (second series), active compounds read low",0.99
same,normalized growth,"locus YEL061C, strain CIN8, active compounds read low",1
same,normalized growth,"locus YER015W, strain faa2, active compounds read low",0.965
same,normalized growth,"locus YER016W, strain bim1, active compounds read low",0.984
same,normalized growth,"locus YER110C, active compounds read low",1.01
same,normalized growth,"locus YER111C, strain swi4, active compounds read low",1.01
same,normalized growth,"locus YER155C, strain BEM2 (second series), active compounds read low",0.931
same,normalized growth,"locus YER155C, strain BEM2, active compounds read low",1
same,normalized growth,"locus YER167W, strain BCK2, active compounds read low",1
same,normalized growth,"locus YFR010W, strain ubp6, active compounds read low",0.98
same,normalized growth,"locus YGL078C, strain dbp3, active compounds read low",1.01
same,normalized growth,"locus YGL086W, strain mad1, active compounds read low",0.985
same,normalized growth,"locus YGL167C, strain pmr1, active compounds read low",0.987
same,normalized growth,"locus YGL173C, strain kem1, active compounds read low",0.977
same,normalized growth,"locus YGL227W, strain vid30, active compounds read low",0.975
same,normalized growth,"locus YGL240W, strain doc1, active compounds read low",0.956
same,normalized growth,"locus YGL248W, strain PDE1, active compounds read low",0.979
same,normalized growth,"locus YGL253W, strain hxk2, active compounds read low",0.96
same,normalized growth,"locus YGR135W, strain pre9, active compounds read low",1.02
same,normalized growth,"locus YGR252W, strain gcn5, active compounds read low",0.895
same,normalized growth,"locus YHR013C, strain ard1, active compounds read low",0.998
same,normalized growth,"locus YHR027C, strain rpn1, active compounds read low",0.993
same,normalized growth,"locus YHR030C, strain SLT2, active compounds read low",1.01 and 1.04
same,normalized growth,"locus YHR079C, strain IRE1 (second series), active compounds read low",1.01
same,normalized growth,"locus YHR079C, strain IRE1, active compounds read low",1.07
same,normalized growth,"locus YHR094C, strain hxt1, active compounds read low",1.01
same,normalized growth,"locus YHR129C, strain ARP1, active compounds read low",0.998
same,normalized growth,"locus YHR142W, strain chs7, active compounds read low",0.986
same,normalized growth,"locus YHR200W, strain rpn10, active compounds read low",1.02
same,normalized growth,"locus YIL066C, strain RNR3, active compounds read low",0.945
same,normalized growth,"locus YIL073C, strain SPO22, active compounds read low",1.03
same,normalized growth,"locus YIL125W, strain kgd1, active compounds read low",0.989
same,normalized growth,"locus YIR030C, strain dcg1, active compounds read low",1
same,normalized growth,"locus YJL092W, strain hpr5, active compounds read low",0.994
same,normalized growth,"locus YJL095W, strain BCK1 (second series), active compounds read low",0.98
same,normalized growth,"locus YJL095W, strain BCK1, active compounds read low",0.944 and 1.04
same,normalized growth,"locus YJL115W, strain asf1, active compounds read low",0.987
same,normalized growth,"locus YJL129C, strain trk1, active compounds read low",0.92
same,normalized growth,"locus YJL134W, strain LCB3, active compounds read low",1.01
same,normalized growth,"locus YJL154C, strain vps35, active compounds read low",0.993
same,normalized growth,"locus YJL164C, strain tpk1, active compounds read low",0.981
same,normalized growth,"locus YJL166W, strain qcr8, active compounds read low",0.934
same,normalized growth,"locus YJL168C, strain set2, active compounds read low",1.01
same,normalized growth,"locus YJL187C, strain SWE1 (second series), active compounds read low",0.981
same,normalized growth,"locus YJR043C, strain POL32, active compounds read low",0.976
same,normalized growth,"locus YJR066W, strain TOR1, active compounds read low",0.987
